# In PubChem BioAssay (NCI):
# About 79,000 compounds went through this panel and 15% of them were active in at least one assay; those are over-represented in the sample as a whole. The source made the active and inactive calls. Cut-off read from the data, not from the text of the source: active = growth inhibition above about 70%; inactive = the rest.
# Assay: NCI Yeast Anticancer Drug Screen. Data for the rad50 strain (AID 155);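 note: 0% = growth of vehicle-only cultures of the same strain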
# Conditions: S. cerevisiae rad50 strain growth inhibition; at 50.0 µM; stronger effect = higher value
# Summary of the method: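 Compounds were tested on a yeast strain with an engineered DNA damage repair alteration; the reported value is growth inhibition normalised to vehicle treatment.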
row,Structure (SMILES),growth inhibition
1,O=C(COC(=O)c1cccc([N+](=O)[O-])c1)c1ccc(Br)cc1,6.55% (inactive)
2,Cc1ccc(NS(=O)(=O)c2ccc(F)cc2)c(C)c1,15.4% (inactive)
3,CCOC(=O)N(C)C,18.9% (inactive)
4,CCCCN1C(=O)CC2[C@@H]3CCc4cc(OC)ccc4C3CC[C@]2(C)C1=O (stereo not given in full),9.05% (inactive)
5,COc1cc2cc(-c3ccc(Cl)c(Cl)c3)[n+](C)cc2cc1OC,36% (inactive)
6,Fc1ccc(-c2ccc(F)cc2)cc1,-18.6% (inactive)
7,CC(=O)Nc1ccc(S(=O)(=O)N/N=C/c2ccc3c(c2)OCO3)cc1,4.85% (inactive)
8,Cc1ccc(/C=C2\N=C(N3CCCC(CO)C3)NC2=O)cc1 (stereo not given),18.6% (inactive)
9,O=[N+]([O-])c1ncc(N(CCO)CCO)s1,19.2% (inactive)
10,Cc1ccc(C)c(NC(=O)C(=O)C2C(=O)C3=C(CC2(C)C)Nc2ccccc2S3)c1 (stereo not given),-21.2% (inactive)
11,N[C@@H]1CCCC[C@H]1O,-0.35% (inactive)
12,CN(C)NC(=O)/C=C\C(=O)O,-12.6% (inactive)
13,CC(C)(N)CNc1ccccc1,-0.55% (inactive)
14,CN1c2ccccc2C(=O)NC12CCN(Cc1ccccc1)CC2,-30.2% (inactive)
15,CC1CCN(C(=S)[S-])CC1.CC1CCN(C(=S)[S-])CC1.[Zn],58.9% (inactive)
16,CN(C)Cc1onc(-c2c(Cl)cccc2Cl)c1C(=O)O,1.3% (inactive)
17,CC(=O)OC1=C(OC(C)=O)N(S(=O)(=O)c2ccc(C)cc2)CCc2ccccc21,31.4% (inactive)
18,O=C(Sc1ccccc1)C1OC1c1ccccc1 (stereo not given),70.2% (active)
19,CCOC(=O)N1C2C=C(C)C(ON2C(=O)c2ccccc2)C2C(C)C(=O)N21 (stereo not given),-3.8% (inactive)
20,CCOP(=O)(OCC)OC1CC(n2cc(C)c(=O)n(C)c2=O)OC1CO[Si](C)(C)C(C)(C)C (stereo not given),19.1% (inactive)

row,Structure (SMILES),growth inhibition
1,c1ccc(Sc2nc(Sc3ccccc3)nc(Sc3ccccc3)n2)cc1,-23.9% (inactive)
2,O=C(O)c1csc(C(=O)O)c1,8.5% (inactive)
3,Nc1ncc(Cl)cn1,19.6% (inactive)
4,COc1ccc(N)cc1CO,8.85% (inactive)
5,O=C(N/N=C/c1c(O)ccc2ccccc12)c1ccccc1,29% (inactive)
6,CCn1c(=O)c(Cl)c2n(C)c3ccccc3n2c1=O,-6.2% (inactive)
7,O=C(NC(=O)c1cccc(Cl)c1)Nc1ccccc1,3.1% (inactive)
8,NN(c1ccccc1)c1ccccc1,23.5% (inactive)
9,C[N+](C)(C)CC(=O)N/N=C(/Cc1nc2ccc([N+](=O)[O-])cc2[nH]c1=O)C(=O)Nc1cc(C(F)(F)F)ccc1Cl,-13.2% (inactive)
10,CCOC(=O)C(=O)Cc1cnccn1,-25.2% (inactive)
11,CCOC(Nc1ccc(Cl)cc1Cl)C(=O)c1ccccc1 (stereo not given),8.65% (inactive)
12,O=C1C(Cl)=C(Cl)C(=O)N1c1ccccc1Cl,42.5% (inactive)
13,Cc1cccc(C)c1NC(=O)CCC(=O)NC(N)=NC#N,-33.1% (inactive)
14,NC(=O)CC(NC(=O)C(F)(F)F)C(=O)O (stereo not given),-15.3% (inactive)
15,CCN(CC)CCCNc1ccc([N+](=O)[O-])c2nc3ccccc3c(N)c12,21.4% (inactive)
16,CC(N)(CCSCP(=O)(O)O)C(=O)O (stereo not given),-22.1% (inactive)
17,CCOC(=O)Nc1cc2c(c(N)n1)N=C(c1ccc(OC)cc1)CN2,33.1% (inactive)
18,CC(C)Oc1c(N(C)CCO)c2cc(Cl)ccc2oc1=O,-6.1% (inactive)
19,OC/C(I)=C(I)\C(I)=C(\I)CO,99.2% (active)
20,C=C(C)COB(OCC(=C)C)OCC(=C)C,-6.3% (inactive)
